Consider 61 compounds from PubChem BioAssay AID1851 (National Center for Advancing Translational Sciences (NCATS), 2009).

Molecules are shown by their SMILES. The whole screen tested about 16,000 compounds, of which about 4,000 (25%) were called active. Another 26% or so got no clear call; they are omitted. Calls come from the whole dose curve; as a rule, active = well fitted curve in the direction sought with a large enough effect; inconclusive = small, poorly fitted or top-dose-only effect, or effect the other way; inactive = no such curve, though single readings can be large or run the other way. These entries were drawn from the full list.

In general, AC50 refers to the concentration giving half of the maximal activity seen.
% is set by controls: 0 for no effect and ±100 for the full control effect.

For the test, the target named is Cytochrome P450 2C9 (Homo sapiens) (UniProt P11712). Briefly: Cytochrome panel assay with activity outcomes. The following applies: recombinant CYP, pro-luciferin dealkylation, luminescence, p450-cyp2c9; series mostly up to 57.1 µM.
Cytochrome P450 2C9 (Homo sapiens), sequence (P11712 whole entry, looked up): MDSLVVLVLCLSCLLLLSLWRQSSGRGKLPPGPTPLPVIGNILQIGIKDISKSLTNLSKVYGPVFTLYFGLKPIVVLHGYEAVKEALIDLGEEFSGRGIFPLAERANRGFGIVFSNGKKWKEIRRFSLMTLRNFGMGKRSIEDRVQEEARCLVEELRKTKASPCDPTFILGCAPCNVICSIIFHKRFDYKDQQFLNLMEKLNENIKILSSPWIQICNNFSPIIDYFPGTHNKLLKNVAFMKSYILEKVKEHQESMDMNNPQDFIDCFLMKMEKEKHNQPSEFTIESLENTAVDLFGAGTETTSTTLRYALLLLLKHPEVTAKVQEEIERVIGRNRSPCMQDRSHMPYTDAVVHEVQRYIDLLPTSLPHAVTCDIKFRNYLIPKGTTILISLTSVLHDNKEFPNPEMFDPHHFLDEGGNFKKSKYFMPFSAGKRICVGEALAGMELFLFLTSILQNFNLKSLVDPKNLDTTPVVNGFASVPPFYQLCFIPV
In the case of `O=C(CCN1CCc2ccccc2C1)Nc1ccc(F)cc1`, the AC50 entry is “inactive”. On to `NCCCNCCCCNCCCN`, for which the AC50 entry is “inactive”. Turning to `COc1ccccc1CC(=O)Nc1cc2oc3ccccc3c2cc1OC`, the half-maximal activity concentration (AC50) was 3.98 µM (active). Take `NCCCCN`: the AC50 result was “inactive”. Regarding `Cc1ccc(-c2nc(-c3nccc4ccccc34)oc2-c2ccccc2)cc1`, the activity, negative = inhibition was -0.601% [at 11.4 µM] (inactive). With `C#CCCCO/N=C1/C[C@@H](O)[C@@H](O)[C@@H]2[C@@H]3C(=O)N([C@@H](C)c4ccccc4)C(=O)[C@H]3CC[C@@H]12`, the activity, negative = inhibition was -23.8% [at 11.4 µM] (inactive).

Turning to `Cc1nc2nc(C)c(CCC(=O)NCCCN3CCN(c4cccc(Cl)c4)CC3)c(C)n2n1`, the AC50 result was “inactive”. Turning to `COc1ccc(CNc2cc(-c3cccnc3)ncn2)c(OC)c1`, the activity, negative = inhibition was 17.1% [at 2.29 µM] (inactive).

Turning to `c1ccc(-c2nc(CSc3n[nH]c(-c4cccs4)n3)cs2)cc1`, the AC50 was 20 µM (active). On the same count and under the same terms, with `Cc1ccc(C)c(NC(=O)c2ncn[nH]2)c1` the entry was “inactive”.

Regarding `COC(=O)N[C@H](c1ccccc1)[C@@]1(C)C[C@@H]1[C@@H](C)C(=O)Nc1ccc2ccccc2c1`, the AC50 was 3.98 µM (active). On to `Cc1ccc2cc(C)c3nnc(SCC(=O)NCc4ccco4)n3c2c1`, for which the AC50 is 15.8 µM (active). As for `COc1cccc(C(C(=O)Nc2ccc(F)cc2)N(C(=O)Cn2nnc3ccccc32)C2CC2)c1` (stereo unspecified), the AC50 is 12.6 µM (active).

Take `CNCCc1ccccn1`: the AC50 result was “inactive”. For `Cc1cnc(CNc2nc(-c3ccccc3C(F)(F)F)nc3ccccc23)cn1`, the activity, negative = inhibition is -16.4% [at 2.29 µM] (inactive). On to `CNC(=O)c1sc(SC)cc1-c1ccc(Cl)cc1`, for which the AC50 is 5.62 µM (active). On the same count and under the same terms, with `N[C@@H](Cc1ccc(O)c(O)c1)C(=O)O` the entry was “inactive”; with `CC(=O)c1cnc2c(C(=O)O)cnn2c1C`, “inactive”. Take `N#CCCn1c(=O)c(-c2cc(F)cc(F)c2)nc2cnc(N3CCOCC3)nc21`: the AC50 result was “inactive”. On to `Cc1ccc(-c2nnn(CC(=O)N(c3ccccc3)C(C(=O)NCC3CCCO3)c3ccc(Cl)cc3)n2)cc1` (stereo unspecified), for which the half-maximal activity concentration (AC50) is 0.708 µM (active). Consider `Cc1cccnc1NC(=O)C12CCC(C)(C(=O)O1)C2(C)C` (stereo unspecified), for which the AC50 result was “inactive”.

With `C=CC[C@@H]1C=C[C@H](O/N=C(\C)CCN2CCc3nc(CC)c(CC)cc3C2)[C@H](CO)O1`, the activity, negative = inhibition was -6.8% [at 11.4 µM] (inactive).

On to `COCCNC(=O)CSc1nc2cc(OC)c(OC)cc2c(=O)n1Cc1ccco1`, for which the half-maximal activity concentration (AC50) is 2.24 µM (active). Still for that read-out and setting: the same measure for `Cc1c(Cl)cccc1NC(=O)CN1CCC(C(O)(c2ccccc2)c2ccccc2)CC1`: 2 µM (active). `COc1ccc(NC(=O)N2CCC3(CC2)CCN(C(=O)c2cccn2C)CC3)cc1`: the AC50 entry was “inactive”. Take `O=C=Nc1ccc(Cc2ccc(N=C=O)cc2)cc1` (tested in a mixture with another compound): the activity, negative = inhibition is 2.55% [at 11.4 µM] (inactive). On to `Cc1nc2cnc(Oc3ccccc3)nc2n(CCc2ccccc2)c1=O`, for which the AC50 entry is “inactive”. On to `CC(C)CC(C(=O)NCC1CCCO1)N(C(=O)Cn1nnc(-c2ccc(F)cc2)n1)c1cccc(C(F)(F)F)c1` (stereo unspecified), for which the AC50 is 7.94 µM (active). `COc1ccccc1OC[C@H](O)COC(N)=O`: the activity, negative = inhibition was 37.5% [at 25.6 µM] (inactive). Regarding `Clc1ccc2c(c1)C=Nc1c(NCc3ccccc3)ncnc1O2`, the AC50 result was “inactive”. For the compound `COc1cc([C@H](O)C(=O)O)ccc1O`, the AC50 entry is “inactive”.

For the compound `COc1ccc(/C=C2\CCCC3C2=NN(C(=O)c2ccco2)C3c2ccc(OC)c(OC)c2)cc1OC` (stereo unspecified), the AC50 is 11.2 µM (active). For `COc1ccccc1CNc1ncnc2ccc(-c3ccccc3CN(C)C)cc12`, the activity, negative = inhibition is -2.92% [at 2.29 µM] (inactive). On the same count and under the same terms, the same measure for `CCOC(=O)N/N=C1/C[C@@H](O)[C@@H](O)[C@@H]2[C@@H]3C(=O)N(C4CCCCC4)C(=O)[C@H]3CC[C@@H]12`: -16.3% [at 11.4 µM] (inactive).

`Cc1cccc(-c2c3c(=O)n(C)c(=O)n(C)c3cn2C2CCCCC2)c1`: the half-maximal activity concentration (AC50) was 10 µM (active). With `C[C@H]1C[C@H]2[C@H]3CCC4=CC(=O)C=C[C@@]4(C)[C@]3(F)[C@H](O)C[C@]2(C)[C@@]1(O)C(=O)COP(=O)(O)O`, the activity, negative = inhibition is 23.1% [at 11.4 µM] (inactive).

Turning to `CCN1CCN(C(=O)N[C@H](C(=O)N[C@@H]2C(=O)N3[C@@H]2SC(C)(C)[C@@H]3C(=O)O)c2ccccc2)C(=O)C1=O`, the AC50 result is “inactive”. Still for that read-out and setting: with `O=S(=O)(Nc1nc(-c2sccc2Cl)cs1)c1cc(Cl)ccc1Cl` the figure was 0.631 µM (active). Turning to `Cc1nn(C)c(Cl)c1NC(=O)OCc1ccc(F)cc1`, the AC50 result is “inactive”. As for `O=C(N/N=C/c1cccc(OC2CSC2)c1)c1ccccc1O`, the AC50 entry was “inactive”. Same read-out and setting: the same measure for `CC1CCN(c2ccc(S(=O)(=O)Nc3cc(C(=O)O)cc(C(=O)O)c3)cc2[N+](=O)[O-])CC1`: 14.1 µM (active).

Regarding `O=C(CSCc1ccccc1)Nc1ccc(S(=O)(=O)N2CCOCC2)cc1`, the concentration at half-maximal activity (AC50) was 10 µM (active). Regarding `O=C1c2ccccc2-c2ccc(NC(=O)[C@H]3CCCC[C@@H]3C(=O)O)cc21`, the activity, negative = inhibition was -10.8% [at 11.4 µM] (inactive). With `Cc1cc(C)c(S(=O)(=O)Nc2cccc(C(F)(F)F)c2)c(C)c1`, the AC50 entry is “inactive”. Still for that read-out and setting: with `CCCCC1(C)NC(=O)c2c(C)sc(C(=O)OCC)c2N1` (stereo unspecified) the figure was 0.282 µM (active). The same measure, in the same setting: with `Cc1ccc(NC(=O)Nc2nc(-c3ccc(C)s3)cs2)cc1` the figure was 3.55 µM (active); with `CN1CCC(=C2c3ccccc3Sc3ccccc32)CC1`, “inactive”. Same read-out and setting: with `Cc1cccc(N2CCN(C(=O)CSCc3c(C)noc3C)CC2)c1C` the figure was 12.6 µM (active); with `COC(=O)N1CCC2(CC1)CN(C(=O)Nc1ccc(OC)cc1)C2`, “inactive”; with `CN(C)/C(CN1CCN(C=O)CC1)=C1\N=C(c2ccccc2)OC1=O`, “inactive”. With `CN(C)c1ncc2nc(-c3ccc(F)cc3)c(=O)n(C[C@H]3CCCO3)c2n1`, the AC50 entry was “inactive”. For `CN1CCN(C(c2ccccc2)c2ccccc2)CC1`, the AC50 result was “inactive”. Turning to `Cc1cc(C)n(-c2nc(NCC(C)O)c3c4c(sc3n2)COC(C)(C)C4)n1` (stereo unspecified), the AC50 was 15.8 µM (active). Take `COC(=O)c1nn(-c2ccc(OC)cc2)c(=O)cc1Oc1cccc(Cl)c1`: the AC50 entry is “inactive”. In the case of `CCSc1ncc(/C=N/Nc2ccc(F)cc2)n1C`, the AC50 was 12.6 µM (active). `FC(F)(F)c1ccccc1-c1cc(NCc2cccs2)ncn1`: the activity, negative = inhibition is -6.83% [at 2.29 µM] (inactive). Consider `Cc1cccc(NC(=O)c2cc(N3C(=O)CCC3=O)ccc2Cl)n1`, for which the AC50 result was “inactive”. For the compound `CCOC(=O)c1c(-c2ccccc2)cn2ccccc12`, the AC50 was 3.55 µM (active). Take `Cc1nn(-c2ccc(F)cc2)c(C)c1NS(=O)(=O)c1ccc2ccccc2c1`: the AC50 is 12.6 µM (active).

In the case of `COc1cccc(=O)c2c(C)n(-c3cc(C)cc(C)c3)c(C)c12`, the AC50 is 3.98 µM (active). `CCNc1ncc2nc(CCc3ccccc3)c(=O)n(-c3ccccc3)c2n1`: the AC50 was 12.6 µM (active).
